In PubChem BioAssay (EPA / NIEHS):
Activity calls are given as the source filed them. How the source made its calls: active means hit-call score of the fitted dose curve at least 0.9, where 1 is the maximum; inactive means score below 0.9.

Test: Tanguay_ZF_120hpf_MUSC: Oregon State University Tanguay Lab 120 Hour Post-fertilization zebrafish Assay for Muscle Malformation (AID 2284401)
In short: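 Dechorionated Tropical 5D wild-type zebrafish embryos exposed statically from 6 to 120 hpf at 28C, one per well, in 0.64% DMSO. Muscle malformation scored present/absent by brightfield microscopy at 120 hpf, fitted against DMSO.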
For `FC(F)C(F)(F)COCC1CO1` (stereo not given), the outcome was “inactive”.
With `CN(CCO)S(=O)(=O)C(F)(F)C(F)(F)C(F)(F)C(F)(F)C(F)(F)C(F)(F)C(F)(F)C(F)(F)F` the outcome was “inactive”.
With `C[N+](C)(C)CCCNS(=O)(=O)C(F)(F)C(F)(F)C(F)(F)C(F)(F)C(F)(F)C(F)(F)C(F)(F)C(F)(F)F` the outcome was “inactive”.
With `CCO[Si](CCC(F)(F)C(F)(F)C(F)(F)C(F)(F)C(F)(F)C(F)(F)F)(OCC)OCC` the outcome was “inactive”.
For `OCC(O)CC(F)(F)C(F)(F)C(F)(F)C(F)(F)F` (stereo not given), the outcome was “inactive”.
For `OCC(F)(F)C(F)(F)C(F)(F)C(F)F`, the outcome was “inactive”.
With `O=C(O)C(F)(OC(F)(F)C(F)(OC(F)(F)C(F)(F)C(F)(F)F)C(F)(F)F)C(F)(F)F` (stereo not given) the outcome was “inactive”.
For `FC(F)(F)C(F)(F)C(F)(F)N(C(F)(F)C(F)(F)C(F)(F)F)C(F)(F)C(F)(F)C(F)(F)F`, the outcome was “inactive”.
For `C=CC(=O)OCC(F)(F)C(F)(F)C(F)(F)C(F)(F)COC(=O)C=C`, the outcome was “inactive”.
For `O=S(=O)(OCC(F)F)C(F)(F)F`, the outcome was “inactive”.
With `C[Si](Cl)(Cl)CCC(F)(F)C(F)(F)C(F)(F)C(F)(F)C(F)(F)C(F)(F)F` the outcome was “inactive”.
With `OC(O)(C(F)C(O)(O)C(F)(F)F)C(F)(F)F` the outcome was “inactive”.
For `O=C(O)C(F)(F)C(F)(F)C(F)(F)C(F)(F)C(F)(F)C(F)(F)C(F)(F)C(F)(F)C(F)(F)C(F)(F)C(F)(F)C(F)(F)C(F)(F)F`, the outcome was “inactive”.
With `O=S(=O)(O)C(F)(F)C(F)(F)C(F)(F)C(F)(F)C(F)(F)C(F)(F)C(F)(F)F` the outcome was “inactive”.
With `OCC(F)(F)C(F)(F)C(F)(F)C(F)(F)C(F)(F)C(F)F` the outcome was “inactive”.
In the case of `NS(=O)(=O)C(F)(F)C(F)(F)C(F)(F)C(F)(F)C(F)(F)C(F)(F)F`, the outcome is reported as “inactive”.
In the case of `OCCCCC(F)(F)C(F)(F)C(F)(F)C(F)(F)F`, the outcome is reported as “inactive”.
With `O=C(O)C(F)(F)C(F)(F)C(F)(F)C(F)(F)F` the outcome was “inactive”.
With `FC1CC(F)(F)C(F)(F)C1(F)F` (stereo not given) the outcome was “inactive”.
In the case of `CCN(CCO)S(=O)(=O)C(F)(F)C(F)(F)C(F)(F)C(F)(F)C(F)(F)C(F)(F)C(F)(F)C(F)(F)F`, the outcome is reported as “inactive”.
With `FC(F)(F)C(F)(F)C(F)(F)CI` the outcome was “inactive”.
With `O=C(O)C(F)(F)C(F)(F)C(F)(F)C(F)(F)C(F)(F)C(F)(F)C(F)(F)C(F)(F)Cl` the AC50 was 39.3 µM (active).
In the case of `O=C(CC(=O)C(F)(F)C(F)(F)C(F)(F)F)c1cccs1`, the outcome is reported as “inactive”.
With `CO[Si](C)(CCC(F)(F)C(F)(F)C(F)(F)C(F)(F)C(F)(F)C(F)(F)F)OC` the outcome was “inactive”.
With `O=P(O)(O)CCC(F)(F)C(F)(F)C(F)(F)C(F)(F)C(F)(F)C(F)(F)C(F)(F)C(F)(F)F` the outcome was “inactive”.
For `NC(=O)C(F)(F)C(F)(F)C(F)(F)C(F)(F)C(F)(F)C(F)(F)C(F)(F)F`, the outcome was “inactive”.
For `O=C(O)C(F)(F)C(F)(F)OC(F)(F)F`, the outcome was “inactive”.
In the case of `O=C(Cl)C(F)(F)C(F)(F)C(F)(F)C(=O)Cl`, the outcome is reported as “inactive”.
In the case of `OCCCC(F)(F)C(F)(F)C(F)(F)F`, the outcome is reported as “inactive”.
For `FC(F)(F)C(F)(F)C(F)(F)C(F)(F)C(F)(F)CCI`, the outcome was “inactive”.
For `FC(F)(F)C(F)(F)C(F)(F)CC1CO1` (stereo not given), the outcome was “inactive”.
For `O=C(O)C(F)(OC(F)(F)C(F)(OC(F)(F)C(F)(OC(F)(F)C(F)(F)C(F)(F)F)C(F)(F)F)C(F)(F)F)C(F)(F)F` (stereo not given), the outcome was “inactive”.
In the case of `FC(F)(F)C(F)(F)C(F)(F)C(F)(F)C(F)(F)C(F)(F)C(F)(F)C(F)(F)CCS`, the outcome is reported as “inactive”.
In the case of `C=CC(=O)OCC(F)(F)C(F)(F)C(F)(F)C(F)(F)C(F)(F)C(F)(F)C(F)(F)F`, the outcome is reported as “inactive”.
In the case of `OCC(F)(F)C(F)(F)C(F)(F)F`, the outcome is reported as “inactive”.
For `FC(F)(F)C(F)(F)C(F)(F)C(F)(F)C(F)(F)C(F)(F)CC[Si](Cl)(Cl)Cl`, the outcome was “inactive”.
In the case of `FC(F)=C(F)C(F)(F)C(F)(F)C(F)(F)C(F)(F)C(F)(F)C(F)(F)F`, the outcome is reported as “inactive”.
In the case of `FC(F)(F)COC(OCC(F)(F)F)OCC(F)(F)F`, the outcome is reported as “inactive”.
For `NC(=O)C(F)(F)C(F)(F)C(F)(F)C(F)F`, the outcome was “inactive”.
With `NC(=O)C(F)(F)C(F)(F)C(F)(F)C(F)(F)C(N)=O` the outcome was “inactive”.
